# Measurements reported in the supplement of paper PMC6555819.
# Key:
# Assay in all cases: PBM binding z-score (relative to random genomic background probes); higher = stronger binding; sequences stand for … in GC…GCGATTGACAGCGTAGAATGAAGG
# [1] = test system: PPARg:RXRa DBDmut IVT, anti-RXR (DBD mutation: RXRa K156A/R161A, NR concentration 270 nM, RXRa partner concentration 90 nM)
# Summary of the method: (§1)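 On custom Agilent 4×180K arrays, double-stranded probes with 34-nt variable regions carried direct-repeat seeds, single-nucleotide variants, half-site ablations or random human genomic background. Ligand-free nuclear receptor dimers were applied for 1 h, and binding was read with antibodies against each partner (one per run). Binding z-scores come from regression-normalized fluorescence, with the random background probes as reference.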
# [2] = test system: PPARg:RXRa IVT, anti-PPARg (NR concentration 270 nM, RXRa partner concentration 90 nM)
# Summary of the method: as §1
# [3] = test system: PPARg DBDmut:RXRa IVT, anti-PPARg (DBD mutation: PPARg1 K132A/R137A, NR concentration 270 nM, RXRa partner concentration 90 nM)
# Summary of the method: as §1
# [4] = test system: PPARg DBDmut IVT, anti-PPARg (DBD mutation: PPARg1 K132A/R137A, NR concentration 270 nM)
# Summary of the method: as §1
# [5] = test system: PPARg homodimer (NR concentration 180 nM)
# Summary of the method: as §1
# [6] = test system: PXR:RXRa (NR concentration 270 nM, RXRa partner concentration 90 nM)
# Summary of the method: as §1
# [7] = test system: PXR homodimer (NR concentration 270 nM)
# Summary of the method: as §1
# [8] = test system: RARa:RXR (NR concentration 270 nM, RXRa partner concentration 90 nM)
# Summary of the method: as §1
# [9] = test system: RARa homodimer (NR concentration 270 nM)
# Summary of the method: as §1
# [10] = test system: RARb:RXRa (NR concentration 270 nM, RXRa partner concentration 90 nM)
# Summary of the method: as §1
Sequence,PBM binding z-score [1],PBM binding z-score [2],PBM binding z-score [3],PBM binding z-score [4],PBM binding z-score [5],PBM binding z-score [6],PBM binding z-score [7],PBM binding z-score [8],PBM binding z-score [9],PBM binding z-score [10]
GCTGCTCGGTCAGGTTGGTCAGCTAACGGGTACG,-0.244,-0.303,-1.15,-1.51,-0.397,-0.721,-0.841,-0.696,-0.978,1.94
TCGAGTAGGTTCGTCGGGGCATTCAGCCAACATA,0.771,-0.0233,-1.34,-1.13,-0.174,0.391,-0.361,0.296,-0.807,0.556
TCAGACAGGAGAAGGTAACTCAGGTACGCAGTCG,2.06,-0.153,-0.44,-0.387,0.0505,0.125,-0.21,0.759,0.536,0.225
CCTACTCGGCCAAAGGTCATTGATTCCAATGCTC,3.3,5.09,0.222,-0.127,3.85,5.38,2.54,5.95,1.19,4.56
ATCGTAAGGTCGAAGGTGAGTATACCCACCCGAA,-0.143,1.54,1.22,-0.311,1.79,1.87,-0.0484,3.33,0.0373,2.74
CGAGCTAGGTCAGAACAGGACAGTGAAGGATGAT,1.93,1.04,-1.14,-1.15,0.363,0.798,-0.245,0.682,-0.341,2.89
ACAATTAGTTGAGACGAGGGCAACCGATAGGTTG,-0.0279,0.475,0.916,0.299,0.566,1.37,0.711,1.13,0.878,1.14
AGTCAAAGTTCAGGACGGGGTAACGTAAAGCACG,0.312,2.3,1.25,1.24,1.87,3.66,1.28,3.45,1.36,4.13
TAGCTTAGGTCAGATCGGGCCAGTATACGCTATA,-0.166,0.996,0.561,-0.217,0.322,1.24,-0.17,1.68,-0.0696,3.54
CCTAGTTGGTCAAGGTCATACACGCTATAGGTAC,2.28,3.11,0.777,1.26,3.11,4.21,3.04,4.33,2.79,4.04
AGCTCTAGGTAACCAAGTTCAGTGAATGCCGAAC,3.96,2.07,-0.276,-0.0149,0.421,1.53,1.74,0.198,-0.119,0.793
ACTATTAGTTGAGACGAGGGCAACGGATAGGTTG,-0.0332,0.424,0.418,0.955,0.155,1.32,0.265,1.26,0.262,0.843
GCGACTGGGGCAGAGCAGGTTACCATAAGGTTGG,3.52,2.22,-0.693,-0.694,-0.578,-0.201,-0.162,-0.103,-0.568,0.569
GTACCAAGGTGAATAAGTCGTTGATGAGTAGGCG,1.47,1.77,-0.113,0.912,0.706,-0.129,0.166,0.233,0.8,1.27
TCGAGTAGGTCAGTCGGGGCATTCAGCCAACATA,4.8,4.74,0.141,-0.71,1.14,1.71,0.855,1.47,-0.53,3.03
TCTGCTAGGTCAATTGGTCAGCTAACGAGCTGCC,3.71,3.87,1.29,0.854,2.37,0.895,-0.774,1.87,-0.436,3.79
CGTCCATGGTCAGCAGGTCAGTGAAAGCGACGTG,0.0989,0.518,-0.843,-0.979,-0.43,0.159,-0.486,0.728,-0.616,2.28
GCTATTAGTTGAAATGGCAACCGAATGATTCTCG,0.598,-0.104,0.641,0.526,0.501,-0.119,0.359,-0.166,0.404,-0.346
CCTTACGGGTCACTCCAGGTTATACCATCGGAGT,2.28,3.61,0.661,-0.4,1.69,5,0.455,3.74,0.133,3.68
CCTACTGGGCGAAAAAGGTCATTGATGCCGATAA,0.836,1.94,-0.234,-0.941,2.25,4.39,1.04,4.66,0.67,3.68
GATACAGGGTCAGCGAGAGGCCAGAGTATGGAAA,1.16,2.78,-0.0146,-0.645,2.81,3.7,0.293,4.49,0.19,4.26
ATCGAAAGGTCGACGAGGTGAGTATACACCGTTT,0.442,1.82,0.853,1.45,1.32,3.15,0.642,4.09,1.19,3.73
GTACCAAGGTGAATAGGTCATTGATGAGTAGGCG,3.17,4.04,0.503,0.284,4.15,2.62,0.883,4.41,1.5,3.56
TCGAGTAGGTTAGCGGCATTCAGAATGGCGTCGA,1.81,0.944,-1.28,-0.893,-1.05,-0.724,-0.924,-0.504,-1.29,0.21
CATACAGGGTCAGCTATGCCAGAGTAGGGACGGC,0.895,2.38,0.429,0.135,0.969,2.18,-0.0786,3.05,0.191,4.03

Sequence,PBM binding z-score [1],PBM binding z-score [2],PBM binding z-score [3],PBM binding z-score [4],PBM binding z-score [5],PBM binding z-score [6],PBM binding z-score [7],PBM binding z-score [8],PBM binding z-score [9],PBM binding z-score [10]
CGAACGAGGGTATGAGTTGATAGCAAATGCCGAT,0.876,0.397,0.137,0.369,-0.383,-0.238,0.0824,-0.307,0.157,0.117
GCTGCAAGGTCAGGTTGGTCAGCTAACGGGTACG,1.24,1.7,-0.124,-0.859,1.91,2.44,-0.0524,3.02,0.176,4.4
GCTGCTAGGACAACTGATGGTCAGCTAAAGCTCG,0.688,-0.573,-1.55,-1.57,-1.24,-1.1,-1.66,-1.08,-1.4,0.341
CCGCCTGGGGCAAAGGTTACCATACTCAGTACGA,0.0766,3.23,-0.483,-0.8,2.34,2.62,-0.268,4.07,0.0335,2.47
TCATATAGGTAATACAGGTGAAAGTGGGCATCTA,4.07,3.76,0.893,1.47,1.79,1.02,0.455,1.35,1.57,0.826
TCATATAGGCAATACAGGTGAAAGTCGGCATCTA,2.91,1.7,0.893,0.339,0.723,0.419,0.292,0.707,0.869,0.192
TAGCCTAGGTCATTCGGGCCAGTATAGTGTCGGC,1.8,2.76,-0.115,-0.745,0.969,2.11,0.189,2.39,-0.428,3.74
TCATATAGGTAAATTCTAGGTGAAAGTCCGATCT,3.83,4.08,1.26,1.32,1.09,0.778,0.524,1.22,1.61,0.593
TCTTGTAGATCAGCAGGTTAAGAATGCTGGCCAA,1.36,0.428,-0.195,-0.491,0.12,0.00264,-0.0255,0.239,-0.0617,0.12
CCGACTAGGTTATGGGGCATTCAGGCAACGGTGA,3.02,3.3,-0.895,-0.581,1.05,-0.0889,-0.0769,0.303,-0.167,0.869
TCTTGTAGATCAACAGGAGGATAAGAAAGATCGA,1.64,0.232,0.62,0.57,0.00545,0.187,0.0396,0.295,-0.0742,-0.284
CAACCTAGGTCAAGGTCAAAGTCGGTTTGTGCCA,4.85,5.78,-0.338,0.164,3.33,5.19,1.48,5.29,0.703,5.17
ACAGACAGGTGAGTGAAGGGAACTCAGCTGGACG,0.124,0.352,-0.265,-0.714,-0.397,-0.572,-0.37,-0.456,-0.307,0.438
CCTTACGGGTTAAGGTTATAGCACGGGTGGTACG,0.0868,0.867,-0.169,-0.202,0.702,1.16,0.325,1.85,0.517,1.8
CCTAGTTGGTCAGGAGGTCACACAGCGGATATGA,1.92,3.62,0.997,0.401,5.93,4.51,2.55,5.39,3.77,3.81
CGTCAAAGTTCAAGGAAACGTAACAGAAAGCAGC,0.0711,1.12,0.307,1.1,1.84,3.45,1.73,2.73,1.33,5
CCTAGTTGGTCAAGGTCACACACGCTATAGGTAC,2.68,3.52,0.555,1.3,4.56,4.41,2.97,4.88,4.38,4.17
CCGACTGGGGCGTAAGGTTACCATAAGCCAGCCC,0.446,0.275,-1.37,-0.827,0.0631,0.213,-0.391,0.883,-0.676,1
ACTTACGGGTCAACGAGGTTATAGCCCGCGTATA,3.54,3.99,0.579,0.364,2.12,5.03,2.93,4.97,-0.101,4.03
AGAACGAAGGCACGCTGAGTTGATAGCAGAGTAG,-0.47,-0.214,-0.0465,-0.623,-1.17,-0.449,-0.696,-0.468,-0.886,-0.566
GCTTACGGTTCAAAGGTTATAGCATGAATAGAAT,-0.685,0.999,0.711,0.999,0.99,4.71,0.601,6.22,0.458,2.33
GATACAGGGTCAGCTAGAGGCCAGAATATGGAAA,0.991,2.56,-0.253,-0.217,2.63,3.24,0.115,4.04,0.657,4.02
CGAACTAGGTCAGAAAAGGACAGTGAAGGATGAT,6.88,7.14,2.3,1.47,1.15,1.17,-0.473,1.08,0.026,3.16
GCCATTAGTTGAAAGGGCAACCGAATGATTCTCG,0.352,0.947,0.187,-0.306,0.971,0.706,0.067,1.4,-0.15,2.21
